Experimental data as given in ChEMBL document CHEMBL1961873, “Compounds: GSK PKIS; Assays: Nanosyn kinase panel” (2012).

How the values were obtained:
[1] = molecular target: Sphingosine kinase 1 (Homo sapiens) (UniProt Q9NYA1); conditions: at 1 µM;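 note: mean SPHK1 inhibition value reported from the GSK PKIS kinase panel screen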
[2] = molecular target: T1, Sphingosine kinase 2 (Homo sapiens) (UniProt Q9NRA0); conditions: at 0.1 µM
T1 sequence (whole entry): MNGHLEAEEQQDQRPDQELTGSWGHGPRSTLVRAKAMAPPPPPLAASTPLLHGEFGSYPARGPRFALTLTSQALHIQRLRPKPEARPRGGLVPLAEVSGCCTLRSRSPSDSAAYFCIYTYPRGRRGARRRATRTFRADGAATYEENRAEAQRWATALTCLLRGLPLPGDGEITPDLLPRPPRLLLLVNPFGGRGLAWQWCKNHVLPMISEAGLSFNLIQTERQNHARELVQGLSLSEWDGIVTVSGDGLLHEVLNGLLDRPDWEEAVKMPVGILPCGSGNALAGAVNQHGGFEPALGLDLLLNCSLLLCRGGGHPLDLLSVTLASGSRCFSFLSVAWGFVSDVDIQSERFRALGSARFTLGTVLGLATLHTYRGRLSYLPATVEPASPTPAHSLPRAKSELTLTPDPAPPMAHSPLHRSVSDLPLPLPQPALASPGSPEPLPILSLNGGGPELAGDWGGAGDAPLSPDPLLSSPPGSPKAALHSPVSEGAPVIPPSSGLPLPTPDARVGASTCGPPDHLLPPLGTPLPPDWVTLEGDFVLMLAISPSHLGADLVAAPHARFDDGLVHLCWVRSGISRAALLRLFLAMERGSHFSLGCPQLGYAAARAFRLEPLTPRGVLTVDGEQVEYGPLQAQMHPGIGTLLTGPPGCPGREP

[3] = molecular target: T1, Sphingosine kinase 2 (Homo sapiens); conditions: at 1 µM
[4] = molecular target: Casein kinase II subunit alpha (Homo sapiens) (UniProt P68400); conditions: at 0.1 µM
[5] = molecular target: Casein kinase II subunit alpha (Homo sapiens) (UniProt P68400); conditions: at 1 µM
[6] = molecular target: T2, Inhibitor of nuclear factor kappa-B kinase subunit alpha (Homo sapiens) (UniProt O15111); conditions: at 0.1 µM
T2 sequence (whole entry): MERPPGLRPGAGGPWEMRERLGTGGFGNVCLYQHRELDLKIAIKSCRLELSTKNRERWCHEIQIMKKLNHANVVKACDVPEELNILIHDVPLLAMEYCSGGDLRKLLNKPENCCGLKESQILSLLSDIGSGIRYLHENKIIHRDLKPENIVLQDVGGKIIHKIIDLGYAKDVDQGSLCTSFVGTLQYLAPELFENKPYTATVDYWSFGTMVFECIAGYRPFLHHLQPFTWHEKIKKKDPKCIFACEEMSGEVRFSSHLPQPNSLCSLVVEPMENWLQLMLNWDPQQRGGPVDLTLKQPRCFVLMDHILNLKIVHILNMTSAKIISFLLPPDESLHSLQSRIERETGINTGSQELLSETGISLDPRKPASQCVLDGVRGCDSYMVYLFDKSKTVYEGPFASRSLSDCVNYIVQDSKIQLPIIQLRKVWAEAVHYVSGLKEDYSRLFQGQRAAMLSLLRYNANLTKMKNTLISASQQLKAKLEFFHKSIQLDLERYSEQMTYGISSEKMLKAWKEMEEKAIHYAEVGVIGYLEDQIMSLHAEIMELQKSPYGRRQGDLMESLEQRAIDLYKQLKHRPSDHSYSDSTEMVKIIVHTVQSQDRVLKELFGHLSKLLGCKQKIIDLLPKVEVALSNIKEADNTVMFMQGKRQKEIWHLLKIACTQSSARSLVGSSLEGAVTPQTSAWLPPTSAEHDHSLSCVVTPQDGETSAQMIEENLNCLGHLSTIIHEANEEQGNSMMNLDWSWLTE

[7] = molecular target: T2, Inhibitor of nuclear factor kappa-B kinase subunit alpha (Homo sapiens); conditions: at 1 µM
[8] = molecular target: T3, Inhibitor of nuclear factor kappa-B kinase subunit beta (Homo sapiens) (UniProt O14920); conditions: at 0.1 µM
T3 sequence (whole entry): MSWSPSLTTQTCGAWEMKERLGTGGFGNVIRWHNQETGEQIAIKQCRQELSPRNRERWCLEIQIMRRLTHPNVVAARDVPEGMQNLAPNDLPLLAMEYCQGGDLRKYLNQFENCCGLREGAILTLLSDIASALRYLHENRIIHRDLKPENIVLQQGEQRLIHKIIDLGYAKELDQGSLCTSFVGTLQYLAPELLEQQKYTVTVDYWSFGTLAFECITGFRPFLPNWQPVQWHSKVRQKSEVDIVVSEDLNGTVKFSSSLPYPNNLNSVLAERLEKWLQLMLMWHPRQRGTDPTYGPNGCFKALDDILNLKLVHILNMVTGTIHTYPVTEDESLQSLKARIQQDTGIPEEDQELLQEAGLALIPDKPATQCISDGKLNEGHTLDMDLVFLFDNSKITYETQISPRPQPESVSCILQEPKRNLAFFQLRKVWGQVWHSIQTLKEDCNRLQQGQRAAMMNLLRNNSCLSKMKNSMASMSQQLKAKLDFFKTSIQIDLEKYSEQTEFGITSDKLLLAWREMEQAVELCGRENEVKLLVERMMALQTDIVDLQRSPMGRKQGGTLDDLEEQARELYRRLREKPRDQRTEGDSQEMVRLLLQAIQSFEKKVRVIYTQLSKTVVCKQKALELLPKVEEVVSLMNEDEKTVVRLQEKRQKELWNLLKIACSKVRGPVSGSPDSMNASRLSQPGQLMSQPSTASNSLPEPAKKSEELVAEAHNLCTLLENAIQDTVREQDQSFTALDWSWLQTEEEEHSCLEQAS

[9] = molecular target: T3, Inhibitor of nuclear factor kappa-B kinase subunit beta (Homo sapiens); conditions: at 1 µM
[10] = molecular target: T4, Inhibitor of nuclear factor kappa-B kinase subunit epsilon (Homo sapiens) (UniProt Q14164); conditions: at 0.1 µM
T4 sequence (whole entry): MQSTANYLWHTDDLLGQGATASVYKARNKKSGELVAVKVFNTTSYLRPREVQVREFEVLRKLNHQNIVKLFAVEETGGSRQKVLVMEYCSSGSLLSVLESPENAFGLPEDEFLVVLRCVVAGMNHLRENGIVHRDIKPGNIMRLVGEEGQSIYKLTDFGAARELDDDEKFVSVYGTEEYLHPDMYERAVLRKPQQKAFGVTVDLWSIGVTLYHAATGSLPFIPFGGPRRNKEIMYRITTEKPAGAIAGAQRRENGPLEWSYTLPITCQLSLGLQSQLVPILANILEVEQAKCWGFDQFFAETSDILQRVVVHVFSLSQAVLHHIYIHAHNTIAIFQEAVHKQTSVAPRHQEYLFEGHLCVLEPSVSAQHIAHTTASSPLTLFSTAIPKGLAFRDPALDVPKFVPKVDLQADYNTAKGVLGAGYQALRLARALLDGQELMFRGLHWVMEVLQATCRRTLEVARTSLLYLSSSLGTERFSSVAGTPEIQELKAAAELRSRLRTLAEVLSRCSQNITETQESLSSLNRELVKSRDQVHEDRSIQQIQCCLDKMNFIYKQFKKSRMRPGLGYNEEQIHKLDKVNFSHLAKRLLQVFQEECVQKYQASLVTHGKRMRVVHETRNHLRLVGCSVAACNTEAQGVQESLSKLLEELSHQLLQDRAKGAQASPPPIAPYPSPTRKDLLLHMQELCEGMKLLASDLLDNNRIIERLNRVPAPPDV

[11] = molecular target: T4, Inhibitor of nuclear factor kappa-B kinase subunit epsilon (Homo sapiens); conditions: at 1 µM
[12] = molecular target: T5, Serine/threonine-protein kinase Nek1 (Homo sapiens) (UniProt Q96PY6); conditions: at 0.1 µM
T5 sequence (whole entry): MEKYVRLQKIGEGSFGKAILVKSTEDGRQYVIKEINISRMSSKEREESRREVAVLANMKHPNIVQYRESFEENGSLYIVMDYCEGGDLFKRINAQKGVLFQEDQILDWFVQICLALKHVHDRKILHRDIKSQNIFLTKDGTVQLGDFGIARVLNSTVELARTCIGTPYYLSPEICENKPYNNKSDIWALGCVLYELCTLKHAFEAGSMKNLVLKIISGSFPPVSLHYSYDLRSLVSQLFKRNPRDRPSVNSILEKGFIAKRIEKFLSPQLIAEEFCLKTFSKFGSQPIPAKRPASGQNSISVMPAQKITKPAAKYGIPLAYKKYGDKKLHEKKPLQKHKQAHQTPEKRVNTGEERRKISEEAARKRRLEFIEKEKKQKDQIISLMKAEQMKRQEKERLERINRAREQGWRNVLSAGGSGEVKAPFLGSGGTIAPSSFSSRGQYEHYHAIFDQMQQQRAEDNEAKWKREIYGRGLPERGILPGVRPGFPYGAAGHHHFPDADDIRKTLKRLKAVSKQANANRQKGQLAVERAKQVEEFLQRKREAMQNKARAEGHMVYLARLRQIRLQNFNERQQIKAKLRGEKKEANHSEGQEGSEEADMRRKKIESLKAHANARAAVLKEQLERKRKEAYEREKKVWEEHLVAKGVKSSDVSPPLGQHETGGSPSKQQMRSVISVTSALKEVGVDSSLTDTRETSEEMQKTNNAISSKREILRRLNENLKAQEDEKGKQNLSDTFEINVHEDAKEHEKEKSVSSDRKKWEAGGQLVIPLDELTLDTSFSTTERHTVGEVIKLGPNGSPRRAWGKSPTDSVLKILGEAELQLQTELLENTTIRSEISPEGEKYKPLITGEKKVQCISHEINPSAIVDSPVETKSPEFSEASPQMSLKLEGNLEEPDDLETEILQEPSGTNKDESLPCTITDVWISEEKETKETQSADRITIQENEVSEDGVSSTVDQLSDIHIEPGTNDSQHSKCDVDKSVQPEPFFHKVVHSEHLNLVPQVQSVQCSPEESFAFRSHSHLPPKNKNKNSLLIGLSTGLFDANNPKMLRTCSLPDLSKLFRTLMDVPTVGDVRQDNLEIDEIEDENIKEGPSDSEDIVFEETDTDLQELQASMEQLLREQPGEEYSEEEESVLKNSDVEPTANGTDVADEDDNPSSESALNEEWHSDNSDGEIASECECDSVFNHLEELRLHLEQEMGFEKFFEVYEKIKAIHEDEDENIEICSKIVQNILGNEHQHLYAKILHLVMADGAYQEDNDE

[13] = molecular target: T5, Serine/threonine-protein kinase Nek1 (Homo sapiens); conditions: at 1 µM
[14] = molecular target: T6, Serine/threonine-protein kinase Nek2 (Homo sapiens) (UniProt P51955); conditions: at 0.1 µM
T6 sequence (whole entry): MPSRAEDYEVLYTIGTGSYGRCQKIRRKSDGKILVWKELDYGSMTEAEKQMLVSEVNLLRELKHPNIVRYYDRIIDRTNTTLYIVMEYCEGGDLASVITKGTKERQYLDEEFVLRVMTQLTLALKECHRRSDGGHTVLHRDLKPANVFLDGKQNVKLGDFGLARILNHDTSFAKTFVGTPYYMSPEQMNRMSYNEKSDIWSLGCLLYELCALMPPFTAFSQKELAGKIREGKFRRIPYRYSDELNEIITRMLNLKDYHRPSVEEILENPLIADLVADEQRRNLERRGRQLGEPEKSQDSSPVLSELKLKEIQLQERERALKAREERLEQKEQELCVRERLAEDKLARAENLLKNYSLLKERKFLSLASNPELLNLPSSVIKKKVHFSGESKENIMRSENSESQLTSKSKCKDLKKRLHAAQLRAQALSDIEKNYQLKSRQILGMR

[15] = molecular target: T6, Serine/threonine-protein kinase Nek2 (Homo sapiens); conditions: at 1 µM
[16] = molecular target: Serine/threonine-protein kinase Nek6 (Homo sapiens) (UniProt Q9HC98); conditions: at 0.1 µM
[17] = molecular target: Serine/threonine-protein kinase Nek6 (Homo sapiens) (UniProt Q9HC98); conditions: at 1 µM
[18] = molecular target: Serine/threonine-protein kinase Nek7 (Homo sapiens) (UniProt Q8TDX7); conditions: at 0.1 µM
[19] = molecular target: Serine/threonine-protein kinase Nek7 (Homo sapiens) (UniProt Q8TDX7); conditions: at 1 µM
[20] = molecular target: T7, Serine/threonine-protein kinase Nek9 (Homo sapiens) (UniProt Q8TD19); conditions: at 0.1 µM;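 note: reported value is the mean percent inhibition of NEK9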
T7 sequence (whole entry): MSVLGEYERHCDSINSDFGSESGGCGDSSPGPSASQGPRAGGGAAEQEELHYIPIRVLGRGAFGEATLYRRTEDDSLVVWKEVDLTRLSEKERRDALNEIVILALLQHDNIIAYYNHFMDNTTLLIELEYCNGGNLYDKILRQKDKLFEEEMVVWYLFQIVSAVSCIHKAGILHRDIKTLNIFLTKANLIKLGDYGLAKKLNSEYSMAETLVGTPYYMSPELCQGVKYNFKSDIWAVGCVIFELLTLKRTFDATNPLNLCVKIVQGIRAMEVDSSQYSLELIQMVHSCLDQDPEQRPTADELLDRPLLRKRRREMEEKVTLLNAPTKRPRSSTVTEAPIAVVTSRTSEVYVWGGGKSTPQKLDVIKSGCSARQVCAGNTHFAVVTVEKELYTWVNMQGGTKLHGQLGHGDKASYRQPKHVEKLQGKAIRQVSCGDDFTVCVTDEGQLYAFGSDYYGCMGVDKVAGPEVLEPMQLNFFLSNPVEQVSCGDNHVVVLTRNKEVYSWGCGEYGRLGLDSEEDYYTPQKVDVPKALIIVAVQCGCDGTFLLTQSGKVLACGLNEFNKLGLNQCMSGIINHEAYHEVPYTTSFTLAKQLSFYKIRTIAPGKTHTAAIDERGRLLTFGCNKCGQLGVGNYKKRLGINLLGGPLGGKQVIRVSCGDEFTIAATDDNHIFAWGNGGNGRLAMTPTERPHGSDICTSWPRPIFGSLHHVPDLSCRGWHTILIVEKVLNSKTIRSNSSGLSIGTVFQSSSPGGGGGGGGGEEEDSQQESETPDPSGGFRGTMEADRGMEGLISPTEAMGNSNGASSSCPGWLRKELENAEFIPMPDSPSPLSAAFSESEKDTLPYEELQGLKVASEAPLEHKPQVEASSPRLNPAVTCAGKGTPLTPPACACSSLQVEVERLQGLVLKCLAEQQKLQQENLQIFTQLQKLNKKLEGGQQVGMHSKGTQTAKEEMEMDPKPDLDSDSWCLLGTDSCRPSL

Sequence of Casein kinase II subunit alpha (Homo sapiens) (P68400 whole entry, looked up): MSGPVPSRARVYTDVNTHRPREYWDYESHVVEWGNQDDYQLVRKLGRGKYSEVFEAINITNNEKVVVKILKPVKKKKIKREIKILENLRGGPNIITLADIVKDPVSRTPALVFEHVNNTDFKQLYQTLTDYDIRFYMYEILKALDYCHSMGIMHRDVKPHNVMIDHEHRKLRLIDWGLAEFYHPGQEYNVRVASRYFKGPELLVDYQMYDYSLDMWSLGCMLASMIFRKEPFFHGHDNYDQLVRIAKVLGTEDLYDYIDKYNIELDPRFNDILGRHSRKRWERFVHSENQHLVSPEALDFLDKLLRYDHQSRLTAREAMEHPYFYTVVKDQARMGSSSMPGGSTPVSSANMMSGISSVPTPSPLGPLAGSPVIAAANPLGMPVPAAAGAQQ
Sequence of Serine/threonine-protein kinase Nek6 (Homo sapiens) (Q9HC98 whole entry): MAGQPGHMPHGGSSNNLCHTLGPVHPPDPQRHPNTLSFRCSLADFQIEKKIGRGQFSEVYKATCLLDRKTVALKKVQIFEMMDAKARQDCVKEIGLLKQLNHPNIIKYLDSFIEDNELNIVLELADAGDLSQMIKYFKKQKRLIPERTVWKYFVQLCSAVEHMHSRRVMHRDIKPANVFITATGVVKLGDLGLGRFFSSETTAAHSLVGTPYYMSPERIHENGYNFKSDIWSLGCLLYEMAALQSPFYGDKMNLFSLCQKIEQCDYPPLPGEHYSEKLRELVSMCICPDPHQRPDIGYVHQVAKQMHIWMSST
Sequence of Serine/threonine-protein kinase Nek7 (Homo sapiens) (Q8TDX7 whole entry, looked up): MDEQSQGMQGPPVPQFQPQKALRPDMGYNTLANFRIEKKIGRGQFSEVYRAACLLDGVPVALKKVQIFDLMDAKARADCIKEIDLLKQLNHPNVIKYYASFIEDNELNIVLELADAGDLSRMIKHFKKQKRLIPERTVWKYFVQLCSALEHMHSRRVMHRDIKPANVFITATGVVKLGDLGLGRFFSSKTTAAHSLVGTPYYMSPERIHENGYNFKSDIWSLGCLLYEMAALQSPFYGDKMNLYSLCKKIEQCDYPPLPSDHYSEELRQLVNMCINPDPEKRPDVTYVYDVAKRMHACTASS
Sequence of Sphingosine kinase 1 (Homo sapiens) (Q9NYA1 whole entry): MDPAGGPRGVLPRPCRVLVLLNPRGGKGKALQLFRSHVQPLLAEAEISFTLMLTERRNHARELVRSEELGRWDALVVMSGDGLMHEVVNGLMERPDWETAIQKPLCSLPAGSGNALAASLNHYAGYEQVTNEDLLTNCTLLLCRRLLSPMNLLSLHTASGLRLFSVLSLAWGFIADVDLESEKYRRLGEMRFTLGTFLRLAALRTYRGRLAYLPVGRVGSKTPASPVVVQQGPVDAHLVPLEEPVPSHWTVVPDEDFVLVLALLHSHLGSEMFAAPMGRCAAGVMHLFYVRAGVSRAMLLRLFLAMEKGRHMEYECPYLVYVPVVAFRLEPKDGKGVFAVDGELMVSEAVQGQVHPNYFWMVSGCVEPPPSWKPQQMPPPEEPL

Structure (SMILES)	inhibition [1] [%]	inhibition [2] [%]	inhibition [3] [%]	inhibition [4] [%]	inhibition [5] [%]	inhibition [6] [%]	inhibition [7] [%]	inhibition [8] [%]	inhibition [9] [%]	inhibition [10] [%]	inhibition [11] [%]	inhibition [12] [%]	inhibition [13] [%]	inhibition [14] [%]	inhibition [15] [%]	inhibition [16] [%]	inhibition [17] [%]	inhibition [18] [%]	inhibition [19] [%]	inhibition [20] [%]
COC(=O)Nc1nc2cc(Oc3ccc(NC(=O)Nc4cccc(Br)c4)cc3)ccc2[nH]1	-3.97	0.52	1.73	2.56	2.62	7.56	7.22	5.61	7.62	4.82	5.38	2.6	2.19	3.46	2.81	3.89	3.38	3.11	2.69	7.82
CN(C)C(=O)O[C@@H]1CN[C@@H](C#Cc2cc3ncnc(Nc4ccc(OCc5cccc(F)c5)c(Cl)c4)c3s2)C1	-1.68	0	0	-1.08	-1.78	6.13	-0.14	4.79	2.73	0.34	-2.71	1.22	0.34	2	2.88	0.28	-0.53	3.24	2.3	0.42
